# Data published in PubChem BioAssay (NCATS).
# Where “and” joins values, the source holds several entries; their conditions need not be identical. Equal entries are not always repeated. Inconclusive results are not listed. Where a call stands in place of a potency, no number is given. Values without a mark were called inactive. Calls of active or inactive are those of the source. Unless noted, calls follow the shape of the dose curve; as a rule, active = well fitted curve in the direction sought with a large enough effect; inconclusive = small, poorly fitted or top-dose-only effect, or another doubt; inactive = no such curve, though single readings can be large; an effect the other way counts as inactive or inconclusive.
# How the values were obtained:
# [1] = target: Protein phosphatase 1D (Homo sapiens) (UniProt O15297); assay: RapidFire Mass Spectrometry qHTS Assay for Modulators of WT P53-Induced Phosphatase 1 (WIP1) (AID 1347424);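 also: amount of dephosphorylated VEPPL-S-QETFS peptide product formed by WIP1; series mostly up to about 63 µM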
# Method in brief: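 10 nM WIP1 + cpd, 1 h RT; + 2 uM VEPPL-pS-QETFS, 5 min RT; stop 0.5% formic acid; labelled product standard 1 uM; RapidFire MS. Buffer 50 mM Tris pH 7.5, 30 mM MgCl2, 1 mM TCEP.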
# [2] = target: Protein phosphatase 1D (Homo sapiens) (UniProt O15297); assay: Rhodamine-PBP qHTS Assay for Modulators of WT P53-Induced Phosphatase 1 (WIP1) (AID 1347425)
# Method in brief: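 WIP1 (5 nM final) was preincubated with compound for 1 hour at room temperature. It then dephosphorylated 10 uM VEPPL-pS-QETFS peptide in Tris-HCl pH 7.5 with 30 mM MgCl2. Released Pi was detected by 10 uM Rh-PBP fluorescence (ex 525/em 598 nm) read at 1-min intervals for 11 min, as delta f1 - f0.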
# [3] = Primary qHTS for inhibitors of La Crosse Virus (LACV) - induced cell death in SH-SY5Y cells (AID 1508616);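 also: top concentration of the series differs between compounds; higher means more rescue of cells from virus-induced death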
# Method in brief: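 Readout was luminescence from ATPLite 1step added after a 6-day LACV infection (0.01 MOI) of SH-SY5Y cells that had received pin-transferred compound 24 hr after seeding.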
# [4] = target: Calcium and integrin-binding protein 1 (Homo sapiens) (UniProt Q99828); assay: Primary qHTS for Identification of Calcium Integrin Binding Protein 1 (CIB1) Competitor (AID 1508620);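 also: GST tagged CIB1 binding a fluorescein labelled alphaIIb integrin peptide tracer; top concentration of the series differs between compounds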
# Method in brief: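 CIB1-GST (1 uM final) and compound incubated 15 min at room temperature before adding FITC-alphaIIb peptide tracer (100 nM final). Competition for binding read by fluorescence polarization (ex 480, em 540) after another 15 min at room temperature.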
# [5] = A High-Content qHTS Against Drug Library for the Identification of Small Molecules that Inhibit DYT1 Early Onset Primary Dystonia-Associated Cell Pathology (AID 1645839; calls by dose curve; also: series mostly up to about 46 µM)
# Method in brief: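 In this high-content image screen, delE TorsinA mislocalization in inducible Flp-In 293 cells is scored as %pathology, with cell count serving as the counterscreen. Compound exposure lasts 48 h under tetracycline induction in reduced-serum medium.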
# [6] = target: Cytochrome P450 2D6 (Homo sapiens) (UniProt P10635); assay: Cytochrome P450 family 2 subfamily D member 6 (CYP2D6) small molecule antagonists: luciferase biochemical (cell-free) qHTS assay (AID 1645840; active = well fitted curve in the direction sought with a large enough effect in the repeat runs; an effect the other way counts as inactive or inconclusive; also: nearly all actives have a fitted effect of over 55% in size; also: potency is read from the fitted curve at half-maximal effect; as to activity change, negative = inhibition: series mostly up to about 57 µM)
# Method in brief: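 P450-Glo luminescent screen: recombinant CYP2D6 enzyme–proluciferin substrate mix preincubated with compound 10 min at room temperature, then NADPH regeneration added for 1 h at room temperature. Detection reagent added for 20 min; luciferin light read as relative luminescence units.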
# [7] = target: Cytochrome P450 2C9 (Homo sapiens) (UniProt P11712); assay: Cytochrome P450 family 2 subfamily C member 9 (CYP2C9) small molecule antagonists: luciferase biochemical (cell-free) qHTS assay (AID 1645842; active = well fitted curve in the direction sought with a large enough effect in the repeat runs; an effect the other way counts as inactive or inconclusive; also: nearly all actives have a fitted effect of over 55% in size; also: potency is read from the fitted curve at half-maximal effect; as to activity change, negative = inhibition: series mostly up to about 57 µM)
# Method in brief: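 Luminescence, after 20 min with luciferin detection reagent, reflected CYP2C9 turnover during a 1 h NADPH-driven reaction at 37C. Enzyme-substrate mix contained 0.4% bovine serum albumin and was preincubated with compound 10 min at room temperature.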
# [8] = Primary qHTS for inhibitors of nuclear receptor binding SET domain protein 2 (NSD2) in an isogenic RCH-ACV NSD2 p.E1099K mutant (9B) (AID 1645876); also: nearly all actives have a fitted effect of over 70% in size; also: potency is read from the fitted curve at half-maximal effect
# [9] = Primary qHTS for inhibitors of nuclear receptor binding SET domain protein 2 (NSD2) in an RCH-ACV wild type WT cells (2C) (AID 1645877); also: nearly all actives have a fitted effect of over 70% in size; also: potency is read from the fitted curve at half-maximal effect
# [10] = Primary qHTS for small molecule stabilizers of the endoplasmic reticulum resident proteome: Secreted ER Calcium Modulated Protein (SERCaMP) assay (AID 1508630)
# Method in brief: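 GLuc-SERCaMP-expressing SH-SY5Y cells, pretreated 16 h with compound, are challenged with thapsigargin to empty ER calcium stores; after 4 h, coelenterazine is added directly to the medium and luminescence is imaged.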
# [11] = target: N-terminal Xaa-Pro-Lys N-methyltransferase 1 (Homo sapiens) (UniProt Q9BV86); assay: Confirmatory qHTS for Inhibitors of N-terminal methyltransferase 1 (NTMT1): MTaseGlo Assay (AID 1645874);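 also: luminescence from SAH made as NTMT1 methylates SPKRIA peptide using SAM; series mostly up to about 100 µM; nearly all actives have a fitted effect of over 65% in size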
# Method in brief: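 NTMT1 (125 nM) preincubated 15 min with compound and 100 uM SAM, then 1 uM SPKRIA peptide added for 30 min at room temperature. SAH detected by MTase-Glo luminescence; normalized to no-enzyme and DMSO controls, fitted to 4-parameter Hill.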
# [12] = target: Cytochrome P450 3A4 (Homo sapiens) (UniProt P08684); assay: Cytochrome P450 family 3 subfamily A member 4 (CYP3A4) small molecule antagonists: luciferase qHTS assay (AID 1645841; active = well fitted curve in the direction sought with a large enough effect in the repeat runs; an effect the other way counts as inactive or inconclusive; also: nearly all actives have a fitted effect of over 45% in size)
# Method in brief: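 Luminescent CYP3A4 activity readout: compounds plus enzyme-substrate mix 10 min at room temperature, reaction started with NADPH regenerating system for 1 h, stopped with detection reagent, read after 20 min. Ketoconazole served as control.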
# Chain of Calcium and integrin-binding protein 1 (Homo sapiens) (Q99828 whole entry, looked up): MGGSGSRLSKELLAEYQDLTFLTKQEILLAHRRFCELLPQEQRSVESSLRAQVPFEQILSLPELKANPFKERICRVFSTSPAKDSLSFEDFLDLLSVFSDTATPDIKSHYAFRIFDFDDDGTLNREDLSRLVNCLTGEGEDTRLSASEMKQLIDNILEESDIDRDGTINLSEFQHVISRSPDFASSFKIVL
# Chain of Protein phosphatase 1D (Homo sapiens) (O15297 whole entry, looked up): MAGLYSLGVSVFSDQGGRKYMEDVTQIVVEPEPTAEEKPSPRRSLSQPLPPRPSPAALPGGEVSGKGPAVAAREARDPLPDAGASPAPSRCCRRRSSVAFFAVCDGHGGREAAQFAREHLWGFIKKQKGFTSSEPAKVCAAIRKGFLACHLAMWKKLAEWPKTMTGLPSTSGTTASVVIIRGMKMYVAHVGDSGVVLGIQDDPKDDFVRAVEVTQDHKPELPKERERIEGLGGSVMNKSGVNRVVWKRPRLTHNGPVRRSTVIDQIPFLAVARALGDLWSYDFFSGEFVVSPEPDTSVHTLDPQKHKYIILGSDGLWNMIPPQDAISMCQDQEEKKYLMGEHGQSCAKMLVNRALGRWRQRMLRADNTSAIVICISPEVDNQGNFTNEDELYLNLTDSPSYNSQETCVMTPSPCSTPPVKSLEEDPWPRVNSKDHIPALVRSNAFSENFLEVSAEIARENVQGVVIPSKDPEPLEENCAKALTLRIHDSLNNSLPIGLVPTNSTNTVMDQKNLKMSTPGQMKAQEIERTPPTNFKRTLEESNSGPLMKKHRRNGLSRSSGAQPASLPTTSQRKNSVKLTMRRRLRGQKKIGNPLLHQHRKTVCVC
# Chain of Cytochrome P450 2D6 (Homo sapiens) (P10635 whole entry, looked up): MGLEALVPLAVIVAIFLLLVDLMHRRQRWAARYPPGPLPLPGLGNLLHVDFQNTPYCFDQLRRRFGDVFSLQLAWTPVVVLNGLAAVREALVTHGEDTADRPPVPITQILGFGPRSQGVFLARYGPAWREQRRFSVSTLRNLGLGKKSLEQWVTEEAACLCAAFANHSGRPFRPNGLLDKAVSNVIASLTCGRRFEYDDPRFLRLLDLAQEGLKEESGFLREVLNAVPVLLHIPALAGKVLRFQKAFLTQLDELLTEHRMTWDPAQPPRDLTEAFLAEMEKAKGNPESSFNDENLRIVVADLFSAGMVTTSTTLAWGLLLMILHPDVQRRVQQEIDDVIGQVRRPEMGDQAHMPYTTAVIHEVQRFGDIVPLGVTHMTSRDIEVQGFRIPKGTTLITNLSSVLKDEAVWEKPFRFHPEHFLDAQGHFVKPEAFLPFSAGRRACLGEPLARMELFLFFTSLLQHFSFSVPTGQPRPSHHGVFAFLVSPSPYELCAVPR
# Chain of Cytochrome P450 2C9 (Homo sapiens) (P11712 whole entry, looked up): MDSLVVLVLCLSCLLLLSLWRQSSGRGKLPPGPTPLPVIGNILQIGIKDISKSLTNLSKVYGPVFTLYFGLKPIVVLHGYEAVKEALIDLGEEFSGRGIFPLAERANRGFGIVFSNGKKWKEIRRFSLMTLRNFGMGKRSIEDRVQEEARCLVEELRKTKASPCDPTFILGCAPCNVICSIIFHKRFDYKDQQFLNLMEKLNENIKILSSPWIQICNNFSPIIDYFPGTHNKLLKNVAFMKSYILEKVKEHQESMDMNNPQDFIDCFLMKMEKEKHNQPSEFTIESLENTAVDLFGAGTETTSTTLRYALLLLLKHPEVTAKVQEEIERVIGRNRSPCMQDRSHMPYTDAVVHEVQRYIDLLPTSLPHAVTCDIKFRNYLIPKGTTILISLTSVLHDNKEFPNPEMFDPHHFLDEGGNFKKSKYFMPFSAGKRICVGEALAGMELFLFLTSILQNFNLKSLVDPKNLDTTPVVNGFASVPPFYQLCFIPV
# Chain of Cytochrome P450 3A4 (Homo sapiens) (P08684 whole entry, looked up): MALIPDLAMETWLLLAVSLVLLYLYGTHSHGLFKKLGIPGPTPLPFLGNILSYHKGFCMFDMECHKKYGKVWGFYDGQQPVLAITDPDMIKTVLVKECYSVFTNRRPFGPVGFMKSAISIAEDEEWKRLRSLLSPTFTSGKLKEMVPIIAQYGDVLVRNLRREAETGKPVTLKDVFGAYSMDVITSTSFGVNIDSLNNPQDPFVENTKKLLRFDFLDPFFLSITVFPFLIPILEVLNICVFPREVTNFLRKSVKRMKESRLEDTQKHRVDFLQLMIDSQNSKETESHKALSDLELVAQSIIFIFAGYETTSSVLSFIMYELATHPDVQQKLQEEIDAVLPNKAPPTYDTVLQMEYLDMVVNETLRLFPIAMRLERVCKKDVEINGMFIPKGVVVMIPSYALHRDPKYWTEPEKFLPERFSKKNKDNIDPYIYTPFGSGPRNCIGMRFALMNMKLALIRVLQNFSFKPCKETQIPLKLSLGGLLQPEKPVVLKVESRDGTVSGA
# Chain of N-terminal Xaa-Pro-Lys N-methyltransferase 1 (Homo sapiens) (Q9BV86 whole entry, looked up): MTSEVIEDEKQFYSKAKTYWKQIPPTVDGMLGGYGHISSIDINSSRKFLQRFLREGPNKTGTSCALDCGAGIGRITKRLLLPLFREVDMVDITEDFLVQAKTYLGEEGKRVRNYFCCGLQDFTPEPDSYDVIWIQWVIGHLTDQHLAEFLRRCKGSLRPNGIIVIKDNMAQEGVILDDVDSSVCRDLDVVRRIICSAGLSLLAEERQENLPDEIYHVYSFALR
smiles,measurement,setting,value
NCCCC[C@H](N[C@@H](CCc1ccccc1)C(=O)O)C(=O)N1CCC[C@H]1C(=O)O,Potency,[1],inactive
same,outcome,[2],inactive
same,Potency,[3],inactive
same,Potency,[4],inactive
same,Potency,[5],inactive
same,Potency,[6],inactive
same,Potency,[7],inactive
same,Potency,[8],inactive
same,Potency,[9],inactive
O=c1ccc2ccccc2o1,Potency,[1],inactive
same,outcome,[2],inactive
same,Potency,[3],inactive
same,Potency,[4],inactive
same,Potency,[5],inactive
same,Potency,[6],inactive
same,Potency,[7],inactive
same,Potency,[8],inactive
same,Potency,[9],inactive
O=C(OCC(O)CO)c1ccccc1Nc1ccnc2cc(Cl)ccc12 (stereo not given),Potency,[1],inactive
same,outcome,[2],inactive
same,Potency,[3],inactive
same,Potency,[4],inactive
same,Potency,[10],inactive
same,Potency,[6],8.71 µM (active)
same,Potency,[7],5.49 µM (active)
same,Potency,[8],16.8 µM (active)
same,Potency,[9],23.7 µM (active)
Nc1ccc(/C=C/c2ccc(N)cc2S(=O)(=O)O)c(S(=O)(=O)O)c1,"activity change, negative = inhibition",[1],-4.22% [at 0.505 µM]
same,"activity change, negative = inhibition",[2],11.7% [at 0.575 µM]
same,activity change,[3],5.33% [at 0.0343 µM]
same,"activity change, negative = inhibition",[4],-1.2% [at 1.07 µM]
same,"% pathology change, negative = correction",[5],12.8% [at 0.369 µM]
same,"activity change, negative = inhibition",[6],18.7% [at 0.91 µM]
same,"activity change, negative = inhibition",[7],13.7% [at 0.91 µM]
same,outcome,[8],inactive [at 0.588 µM]
same,outcome,[9],inactive [at 0.588 µM]
COc1cc(C(=S)N2CCOCC2)cc(OC)c1OC,Potency,[1],inactive
same,outcome,[2],inactive
same,Potency,[3],inactive
same,Potency,[4],inactive
same,Potency,[10],inactive
same,Potency,[6],inactive
same,Potency,[7],inactive
same,Potency,[8],inactive
same,Potency,[9],inactive
N[C@H](Cc1c[nH]c2ccccc12)C(=O)O,Potency,[1],inactive
same,outcome,[2],inactive
same,Potency,[3],inactive
same,Potency,[4],inactive
same,Potency,[10],inactive
same,Potency,[8],inactive
same,Potency,[9],inactive
COc1cccc(OC)c1C(=O)N[C@@H]1C(=O)N2[C@@H]1SC(C)(C)[C@@H]2C(=O)O,Potency,[1],inactive
same,outcome,[2],inactive
same,Potency,[3],inactive
same,Potency,[4],inactive
same,Potency,[10],inactive
same,Potency,[6],inactive
same,Potency,[7],inactive
same,Potency,[8],inactive
same,Potency,[9],inactive
COC(=O)C1=C(C)NC(C)=C(C(=O)O[C@@H]2CCCN(Cc3ccccc3)C2)[C@@H]1c1cccc([N+](=O)[O-])c1,Potency,[1],inactive
same,outcome,[2],inactive
same,Potency,[3],inactive
same,Potency,[4],inactive
same,Potency,[6],6.92 µM (active)
same,Potency,[7],0.195 µM (active)
same,Potency,[11],inactive
same,Potency,[8],21.1 µM (active) and 25.8 µM (active)
same,Potency,[9],20.5 µM (active)
Cc1ccc(O)c2ncccc12,Potency,[1],inactive
same,outcome,[2],inactive
same,Potency,[3],inactive
same,Potency,[6],inactive
same,Potency,[7],inactive
same,Potency,[8],10.6 µM (active)
CCN(CC)C(=O)N1CCN(C)CC1,Potency,[1],inactive
same,outcome,[2],inactive
same,Potency,[4],inactive
same,Potency,[10],inactive
same,Potency,[5],inactive
same,Potency,[6],inactive
same,Potency,[7],inactive
same,Potency,[8],inactive
C[C@]12CCC(=O)C=C1[C@@H]1C[C@@H]1[C@H]1[C@@H]3[C@@H]4C[C@@H]4[C@@]4(CCC(=O)O4)[C@@]3(C)CC[C@@H]12,Potency,[1],inactive
same,outcome,[2],inactive
same,Potency,[3],inactive
same,Potency,[4],inactive
same,Potency,[5],inactive
same,Potency,[7],inactive
CCOC(=O)COc1ccc2c(C)c(CCN(CC)CC)c(=O)oc2c1Cl,Potency,[1],inactive
same,outcome,[2],inactive
same,Potency,[3],inactive
same,Potency,[4],inactive
same,outcome,[12],inactive
same,Potency,[7],inactive
same,Potency,[8],inactive
same,Potency,[9],inactive
COc1cccc(CCc2ccccc2OCC(CN(C)C)OC(=O)CCC(=O)O)c1 (stereo not given),Potency,[1],inactive
same,outcome,[2],inactive
same,Potency,[3],inactive
same,Potency,[4],inactive
same,Potency,[6],0.195 µM (active)
same,Potency,[7],inactive
OC(CCN1CCCCC1)(c1ccccc1)c1ccccc1,Potency,[1],inactive
same,outcome,[2],inactive
same,Potency,[3],inactive
same,Potency,[4],inactive
same,Potency,[6],0.617 µM (active)
same,Potency,[7],inactive
same,Potency,[8],inactive
same,Potency,[9],inactive
COc1cc(OC)cc(OC)c1,Potency,[1],inactive
same,outcome,[2],inactive
same,Potency,[3],inactive
same,Potency,[4],inactive
same,Potency,[6],inactive
same,Potency,[7],inactive
same,Potency,[8],inactive
same,Potency,[9],inactive
COc1ccc(CN2CCN(C(c3ccc(F)cc3)c3ccc(F)cc3)CC2)c(OC)c1OC,Potency,[1],inactive
same,outcome,[2],inactive
same,Potency,[3],inactive
same,Potency,[4],inactive
same,Potency,[6],2.19 µM (active)
same,Potency,[7],11 µM (active)
same,Potency,[9],16.3 µM (active)
NC(=O)c1cc[n+](CC2=C(C(=O)[O-])N3C(=O)[C@@H](NC(=O)Cc4cccs4)[C@H]3SC2)cc1,Potency,[1],inactive
same,outcome,[2],inactive
same,Potency,[3],inactive
same,Potency,[4],inactive
same,Potency,[6],inactive
same,Potency,[7],inactive
same,Potency,[8],inactive
same,Potency,[9],inactive
Oc1ccc(Cl)c2cccnc12,Potency,[1],inactive
same,outcome,[2],inactive
same,Potency,[3],inactive
same,Potency,[10],inactive
same,Potency,[5],inactive
same,Potency,[6],inactive
same,Potency,[7],inactive
CC(C)COC(=O)c1ccc(N)cc1,Potency,[1],inactive
same,outcome,[2],inactive
same,Potency,[4],inactive
